# Experimental data published in PubChem BioAssay (NCI).
# The panel holds about 79,000 compounds, 15% with a hit somewhere; the sample as a whole holds those more often. Unmarked numbers belong to inactive results. Activity calls are given as the source filed them. Rule as the data show it: active = growth inhibition above about 70%; inactive = the rest.
# Assay: NCI Yeast Anticancer Drug Screen. Data for the CLN2oe strain (AID 163);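 also: 0% = growth of vehicle-only control cultures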
# Details: S. cerevisiae CLN2oe strain, active compounds read high
# Protocol: Growth inhibition of yeast strains with defined genetic alterations is measured as a screen for potential anti-cancer activity. Selected strains with alterations in DNA damage repair or cell cycle control were exposed to compounds and growth inhibition was measured relative to vehicle treated controls. The strain used in this assay is CLN2oe
Structure (SMILES),growth inhibition (at 1.2 µM) [%],growth inhibition (at 3.7 µM) [%],growth inhibition (at 11.0 µM) [%],growth inhibition (at 33.0 µM),growth inhibition (at 100.0 µM)
CC1=C(N2CC2)C(=O)c2ccccc2C1=O,-1,0,0,2%,39%
O=[N+]([O-])c1ccc(N2CCC(CCCC3CCN(c4ccc([N+](=O)[O-])cc4[N+](=O)[O-])CC3)CC2)c([N+](=O)[O-])c1,-8,-3,3,-19%,7%
CCOP(=S)(S)OCC.[Pd],-3,20,59,76% (active),77% (active)
C[C@]12CCC(=O)C=C1CC[C@@H]1C2CC[C@@]2(C)C1CC[C@@H]2OC(=O)C12OC1CCC2=O (stereo not given in full),10,12,14,39%,96% (active)
CSc1ccccc1[As](C)C,-4,-1,32,99% (active),98% (active)
CCC1(O)C(=O)OCc2c1cc1n(c2=O)Cc2cc3cc(Cl)ccc3nc2-1 (stereo not given),6,14,33,47%,59%
CC[PH+](CC)CC.CC[PH+](CC)CC.[Au],2,20,23,54%,97% (active)
C/C(=N\O)c1ccc2ccc3ccccc3c2c1,-1,2,6,28%,87% (active)
